{"source": "PubChem BioAssay (Tox21)", "note": "Records with an inconclusive call do not appear. A number with no mark means an inactive call. Activity calls are given as the source filed them. Calls come from the whole dose curve; as a rule, active = well fitted cell-killing curve with a large enough effect in the repeat runs; inconclusive = weak or mixed curves, or effect the other way; inactive = flat fitted curve, though single readings scatter. % is set by controls: 0 for no effect and ±100 for the full control effect; potency is the fitted concentration of half-maximal effect.", "data": [{"assay": "cAMP Responsive Elements (CRE) small molecule antagonists, cell-based qHTS assay: qHTS cell viability counter screen (AID 2060913); note: nearly all actives have a fitted effect of over 40% in size", "conditions": "CRE-bla HEK293T viability, CellTiter-Glo luminescence, 5 h; series mostly up to 92.4 µM; viability change, negative = cytotoxic: at the top concentration", "procedure,_shortened": "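CRE-bla HEK293T cells were seeded in assay medium with 10% dialyzed FBS, incubated 18 hrs at 37 C, then exposed to compounds plus 0.25 uM final NKH477 for 3 hrs. Viability was read by CellTiter-Glo luminescence after 30 min, in the same wells.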", "values": [{"smiles": "CC(C)C[C@H](NC(=O)[C@H](Cc1ccccc1)NC(=O)c1cnccn1)B(O)O", "viability change, negative = cytotoxic": "4.81% [at 42.5 µM]"}, {"smiles": "CCCCCCCCCCCBr", "viability change, negative = cytotoxic": "4.23% [at 42.5 µM]"}, {"smiles": "CC(C)CCOCCC(C)C", "viability change, negative = cytotoxic": "15.7%"}, {"smiles": "CCCCC(C=O)CC", "note": "(centres undefined)", "Potency": "inactive"}, {"smiles": "CC(=O)c1nccs1", "Potency": "inactive"}, {"smiles": "CC(C)C[C@H](NC(=O)[C@H](CCc1ccccc1)NC(=O)CN1CCOCC1)C(=O)N[C@@H](Cc1ccccc1)C(=O)N[C@@H](CC(C)C)C(=O)[C@@]1(C)CO1", "viability change, negative = cytotoxic": "-0.0993% [at 42.5 µM]"}, {"smiles": "CC(=O)CC(C)(C)C1CCCCC1", "viability change, negative = cytotoxic": "-13.8%"}, {"smiles": "Cc1cc(C)cc([N+](=O)[O-])c1", "viability change, negative = cytotoxic": "5.85%"}, {"smiles": "CC(=O)Oc1ccccc1C(=O)Nc1ncc([N+](=O)[O-])s1", "Potency": "7.5 µM (active)"}, {"smiles": "Cc1cc(=O)oc2cc(N(C)C)ccc12", "viability change, negative = cytotoxic": "0.1%"}, {"smiles": "Oc1c(I)cc(Cl)c2cccnc12", "Potency": "inactive"}, {"smiles": "COC(C)(OC)OC", "viability change, negative = cytotoxic": "0.302%"}, {"smiles": "CCN(CC)C(=O)Nc1ccc(OCC(O)CNC(C)(C)C)c(C(C)=O)c1", "note": "(centres undefined)", "viability change, negative = cytotoxic": "8.77% [at 42.5 µM]"}, {"smiles": "C=CC(C)(C)C", "Potency": "inactive"}, {"smiles": "COc1cc(S(=O)(=O)O)c(C)cc1N=Nc1c(O)ccc2cc(S(=O)(=O)O)ccc12", "viability change, negative = cytotoxic": "-1.36%"}, {"smiles": "CS(=O)(=O)O", "viability change, negative = cytotoxic": "2.36%"}, {"smiles": "CCCCCCCC/C=C/C(=O)O", "viability change, negative = cytotoxic": "-1.96% [at 42.5 µM]"}, {"smiles": "O=[Si]=O", "viability change, negative = cytotoxic": "0.951%"}, {"smiles": "CCC(C)(C)C1CCC(O)CC1", "note": "(centres undefined)", "viability change, negative = cytotoxic": "-8.99%"}, {"smiles": "CC(=O)c1cnccn1", "viability change, negative = cytotoxic": "5.53%"}, {"smiles": "CC(NN)c1ccccc1", "note": "(centres undefined)", "viability change, negative = cytotoxic": "-0.733% [at 18.9 µM]"}, {"smiles": "O=c1[nH]c2ccccc2n1CCCN1CCN(C(c2ccccc2)c2ccccc2)CC1", "viability change, negative = cytotoxic": "-1.01% [at 42.5 µM]"}, {"smiles": "CC(C)N(c1ccccc1)C(C)C", "viability change, negative = cytotoxic": "4.38%"}, {"smiles": "O=C(O)CCCCCCCCCCCC(=O)O", "Potency": "inactive"}, {"smiles": "CC(CO)CO", "viability change, negative = cytotoxic": "-0.845%"}, {"smiles": "C=CC(=O)NC(C)(C)C", "viability change, negative = cytotoxic": "2.32%"}, {"smiles": "CCCCCCCCCCC=CC1CC(=O)OC1=O", "note": "(centres undefined)", "Potency": "inactive"}, {"smiles": "Cc1ccc2nc(N)[nH]c(=O)c2c1Sc1ccncc1", "viability change, negative = cytotoxic": "8.02% [at 42.5 µM]"}, {"smiles": "Cc1ccc2c(c1)C(=O)c1ccccc1C2=O", "viability change, negative = cytotoxic": "-6.27%"}, {"smiles": "Nc1ccccc1[N+](=O)[O-]", "Potency": "inactive"}, {"smiles": "O=C1C(=O)c2ccccc2C(O)=C1C1CCC(c2ccc(Cl)cc2)CC1", "note": "(centres undefined)", "viability change, negative = cytotoxic": "-0.361% [at 42.5 µM]"}, {"smiles": "C[C@@H]1NC(=O)[C@@H](N)CNC(=O)[C@H](C2CCNC(N)=N2)NC(=O)/C(=C/NC(N)=O)NC(=O)[C@H](CNC(=O)C[C@@H](N)CCCN)NC1=O", "note": "(some centres undefined)", "viability change, negative = cytotoxic": "-0.0663% [at 0.349 µM]"}, {"smiles": "CCCCCCCCSCC", "viability change, negative = cytotoxic": "4.37%"}, {"smiles": "Nc1ncnc2c1ncn2[C@H]1CC[C@@H](CO)O1", "viability change, negative = cytotoxic": "15.1%"}, {"smiles": "CCCCCCC(CO)CCCC", "note": "(centres undefined)", "viability change, negative = cytotoxic": "2.75%"}, {"smiles": "CC(C)=CCCC(C)O", "note": "(centres undefined)", "viability change, negative = cytotoxic": "21.5%"}, {"smiles": "CCCCCCCCCc1ccc(OCCOCCO)cc1", "Potency": "22.8 µM (active)"}, {"smiles": "Cc1cccc(C)c1NC(=O)CN1CCCCCC1", "viability change, negative = cytotoxic": "-0.252% [at 42.5 µM]"}, {"smiles": "C#C[C@]1(O)CC[C@H]2[C@@H]3CCc4cc(OC5CCCC5)ccc4[C@H]3CC[C@@]21C", "viability change, negative = cytotoxic": "-10.4% [at 42.5 µM]"}]}]}
